Only some compounds are listed: those with a hit (about 2.1% of all), similar ones and a draw of the others.
bovine MsrA act: bovine methionine sulfoxide reductase A activation; AID 602163; activation, % at 10.6 µM; hit rate 0.3% among 360,000; purified bovine MsrA, absorbance read-out; in the data active = activation above about 7.5%;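 note: 0% = vehicle and 100% = reference activator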
ABCB6 inh MLPCN: blocks the human ABCB6 transporter | AID 602162 | fluorescence ratio to DMSO, % at 10 µM | hit rate 0.19% among 360,000 | K562-ABCB6 porphyrin accumulation, flow cytometry, 1 h; stronger effect = lower value;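 active = fluorescence ratio to DMSO below 75%, the collection mean minus 3 SD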;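 note: signal is porphyrin accumulated inside mitochondria; 100% equals median channel fluorescence of DMSO control wells; lower ratio means ABCB6 inhibition with less porphyrin fluorescence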
SMARCA2 activ: SMARCA2 function activation, primary screen; activation, % at 9.1 µM; MG213 cells, MMTV-luciferase reporter, dexamethasone, overnight; hit rate 1% among 370,000; AID 652017; in the data active = activation above about 7.8%;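 note: 0% = vehicle wells and 100% = reference activator wells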
MsrA inhibitor: inhibitors of bovine MsrA; inhibition, % at 15.5 µM; hit rate 0.75% among 360,000; purified bovine MsrA, absorbance read-out; AID 651718;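 note: 0% = vehicle wells with enzyme and 100% = reference inhibitor wells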
MsrA act confirm: bovine methionine sulfoxide reductase A activation confirmed; purified bovine MsrA, absorbance read-out; AID 602270; activation, % at 10.6 µM; hit rate 12% among 1,000; shares compounds with bovine MsrA act; in the data active = activation above about 4%;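 note: enzyme coupled to thioredoxin and thioredoxin reductase with NADPH; 0% = vehicle wells and 100% = reference activator wells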
MsrA inh confirm: confirmation of bovine MsrA inhibitors. shares compounds with MsrA inhibitor. purified bovine MsrA, absorbance read-out. inhibition, % at 15.5 µM. hit rate 41% among 2,300;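 note: coupled to thioredoxin reductase with NADPH and selenocystamine and DMSO as substrate; 0% = vehicle only and 100% = full effect of reference inhibitor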
SMARCA2 conf: confirmation of SMARCA2 (BRM) function activators. shares compounds with SMARCA2 activ. activation, % at 9.1 µM. MG213 cells, MMTV-luciferase with dexamethasone, luminescence, overnight; MG213 cells expressing E1A, Rb sequestered; DMSO wells 0%, reference activator 100%. hit rate 30% among 3,500;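 active = activation above its plate's cutoff, the mean activation of tested wells plus 3 SD, cut at about 7.9% in these data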
VP16 Luc act: GAL4-VP16 reporter activation counter-screen. shares compounds with SMARCA2 activ. AID 686939. activation, % at 9.1 µM. hit rate 41% among 3,500. HEK293 GAL4-VP16 pG5luc reporter, luciferase luminescence; scaled: DMSO wells 0%, SAHA wells 100%;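 active = activation above the solvent-only control well mean plus 3 SD, averaged across control plates, cut at about 5.2% in these data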
The depositor's hits bear a star; i = inactive; x = no result given. Cut-off read from the data, not from the text of the source, unless noted: active = inhibition above about 4.5%; inactive = the rest.

SMILES | bovine MsrA act | ABCB6 inh MLPCN | SMARCA2 activ | MsrA inhibitor | MsrA act confirm | others
CCCCN(C)C(=O)c1cc2cc3ccc(OC)cc3nc2o1 | 17* | 111 | 4 | 2 | 0
O=C(NCC1CCCO1)c1cc2n(n1)C(C(F)(F)F)CC(c1ccc(Br)cc1)N2 (centres undefined) | 11* | 100 | 0 | 1 | -1
COc1ccc(S(=O)(=O)Nc2cc(C)c(O)c(S(=O)(=O)c3ccccc3)c2)cc1 | 9.3* | 105 | 0 | 0 | 1
O=C1C(Cl)=C(Nc2ccc3cn[nH]c3c2)C(=O)c2ccccc21 | 26* | 65* | -11 | 17* | 15* | MsrA inh confirm=10*
C#CCN(C)S(=O)(=O)c1ccc(N2CCCC2)cc1Br | x | x | -4 | x | x
COc1ccc(OC)c2nc3c(C(=O)NCCN(C)C)cccc3nc12 | 21* | 95 | 21* | 0 | 12* | SMARCA2 conf=52*;VP16 Luc act=2
O=C(c1ccccc1)c1coc2c1C(=O)c1ccccc1C2=O | 8.2* | 105 | 4 | 19* | 16* | MsrA inh confirm=26*
CCC(c1nnnn1C(C)(C)C)N1CCN(C2CCCC2)CC1 (centres undefined) | 8.1* | 89 | 2 | 0 | -1
CCOC(=O)c1csc(-c2snnc2C)n1 | 8.0* | 98 | 4 | 0 | -5
COc1cccc(NC(=O)C(C)OC(=O)c2n[nH]c3ccccc23)c1 (centres undefined) | 16* | 97 | -1 | -1 | 0
COc1ccc(Cl)cc1NC(=O)CN(C)CC(=O)Nc1ccc(Br)cc1 | 8.9* | 101 | -4 | 0 | 1
Cc1ccc2nc(C(C)(C)C)c(Cc3ccccc3C(F)(F)F)n2c1 | -10 | 104 | -3 | 1 | x
Nc1ccccc1SC(CC(=O)c1ccccc1)c1ccccc1 (centres undefined) | 7.9* | 101 | x | x | 0
CSc1ccc(/C=C2\CCn3c2nc2cc(C(=O)O)ccc2c3=O)cc1 | 10* | 96 | -1 | 5.0* | -6 | MsrA inh confirm=4.8*
Cc1ccc(C(=O)N2c3ccccc3N=C(c3ccccc3)C2C(=O)NC(C)C)cc1 (centres undefined) | x | x | 0 | 2 | x
O=C1c2ccccc2C(=O)c2cc(S(=O)(=O)Nc3ccccc3)ccc21 | 10.0* | 106 | -4 | 29* | 5.8* | MsrA inh confirm=31*
O=C(Nc1nccs1)C1(C(=O)C2CC2)CC(c2ccccn2)=NO1 (centres undefined) | x | x | 2 | x | x
CCCN1CCS(=O)(=O)N(Cc2cn(Cc3ccc(Cl)cc3)nn2)C(C(=O)OC)C1 (centres undefined) | x | x | -4 | x | x
COc1cc(C=c2c3ccccc3n3c2cc(-c2ccccc2)[n+]3C)cc(OC)c1OC | 18* | 161 | -7 | 12* | 9.9* | MsrA inh confirm=2
N#Cc1ccc(-c2nc3ccc(Cl)cn3c2Cc2ccccc2)cc1 | -3 | 108 | -2 | 1 | x
C[C@@H](CSc1ccccc1)CN1CC[C@H](C(C)(C)C)CCC1=O | 8.2* | 97 | 0 | 1 | -1
COc1ccc(CNC(=O)c2c(C)oc3c2C(=O)c2ccccc2C3=O)cc1 | 7.9* | 98 | -6 | 7.6* | 8.0* | MsrA inh confirm=9.0*
CC(C)CCNc1nc(-c2ccco2)c2c(c1C#N)CCCC2 | -8 | 103 | 1 | 1 | x
O=C(NC1CC1)C1=C[C@@H](c2ccc(C(F)(F)F)cc2)C[C@@H](OCc2ccc(CO)cc2)O1 | 8.1* | 101 | 0 | 1 | 3
O=S(=O)(c1ccccc1Br)N(Cc1cn(Cc2ccccc2)nn1)C1CC1 | x | x | -5 | x | x
CCCCOCCCNC(=O)C[C@H]1C(=O)N(CCCOC)C2=CCCCC[C@]21C(=O)OC | x | x | 0 | x | x
COc1ccc(-c2coc3cc(O)ccc3c2=O)cc1 | 0 | 97 | 3 | 0 | x
CCn1c2ccccc2c2cc(NC(=O)COC(=O)c3cc(Cl)cc(Cl)c3)ccc21 | x | x | -4 | x | x
CCOC(=O)N1CCN(C(=O)C[C@H]2C[C@@]3(C(=O)OC)C(=C[C@H](C4CCCC4)O[C@@H]3C)N(Cc3ccc(Cl)cc3Cl)C2=O)CC1 | x | x | -3 | x | x

Bioassay records from PubChem.
